Results on eleven compounds are retold here after PubChem BioAssay (NCATS).

SMILES strings stand for the structures. Several values for one entry are separate records, joined by “and”; a condition that tells them apart may be missing. Equal entries are not always repeated. Inconclusive results are not listed. Where a structure was tested more than once in an assay, its records may differ in their call. Activity calls are given as the source filed them. Unless noted, the call rests on the fitted dose curve; in most records, active means well fitted curve in the direction sought with a large enough effect; inconclusive means small, poorly fitted or top-dose-only effect, or another doubt; inactive means no such curve, though single readings can be large; an effect the other way counts as inactive or inconclusive.

The nature of experiment [1]: High-throughput drug toxicity screening in the BPDCN cell line Gen2.2 (AID 1224824; call rule not given here;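 further: cells exposed to compounds for 48 h before reading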). The following applies: Gen2.2 BPDCN cells; at 45.8 µM (top of the series) unless noted. An outline of the steps:
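CellTiter-Glo luminescence after 48 h compound exposure of Gen2.2 cells; percent activity set with DMSO as 100% and bortezomib (9.2 uM final) as 0%. Cells seeded at 500 per well, RPMI + 10% FBS, 37 °C.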

Experiment [2] can be described thus: High-throughput drug toxicity screening in the BPDCN cell line Cal-1 (AID 1224825; call rule not given here). To be noted: Cal-1 BPDCN cell viability, qHTS; at 45.8 µM (top of the series) unless noted. An outline of the steps:
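CellTiter-Glo luminescence after 48 h compound exposure; percent activity scaled with DMSO as 100% and bortezomib (9.2 uM final) as 0%. Cal-1 cells seeded at 500/well in RPMI, 10% FBS, no phenol red.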

Experiment [3] is described as follows: qHTS assay for measurement of the activity of small molecule inhibitors on Zika virus induced Caspase-3 activity in human iPSC derived neural progenitor cells (hNPCs) (AID 1224857). Further: % of control where 0% means no effect; nearly all actives have a fitted effect of over 65% in size. The method in brief:
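Percent inhibition of virus-induced caspase-3/7 luminescence (Caspase-Glo), scaled between uninfected cells and Zika-infected cells. hNPCs received compound 1 hr before ZIKV at 2 FFU/cell, with 6 hours infection at 37 C.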

A short description of experiment [4]: qHTS assay for measurement of the activity of small molecule inhibitors on Zika virus induced Caspase-3 activity in human astrocytoma cells (AID 1224859).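 Further: plate controls were ZIKV-infected untreated cells for no effect and uninfected cells for full effect.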 An outline of the steps:
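Luminescent caspase-3/7 read-out (30 min reagent, room temperature) in human SNB-19 cells infected 6 h with ZIKV (2 FFU/cell) after 1 h compound pre-incubation; Data were normalised to uninfected and infected wells.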

Experiment [5] can be described thus: qHTS Screen of the MIPE 4.0 Collection Against Ewings Sarcoma (TC71) (AID 1259253). Further: nearly all actives have a fitted effect of over 40% in size. Further: potency means the concentration at half of the fitted maximal effect. The method in brief: (§1)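 Log-phase cells in RPMI with 5% FBS attached for 4 h, then received compounds as a titration for 48 h at 37C, 5% CO2. Viability was read by CellTiter-Glo luminescence and normalized to DMSO and no-cell wells.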
Experiment [6] is described as follows: qHTS Screen of the MIPE 4.0 Collection Against Ewings Sarcoma (EW8) (AID 1259255). Further: nearly all actives have a fitted effect of over 35% in size. Further: potency means the concentration at half of the fitted maximal effect.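 On viability: 100% = DMSO-treated cells and 0% = medium-only wells without cells.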 An outline of the steps:
as §1

A short description of experiment [7]: qHTS Screen of the MIPE 4.0 Collection Against Ewings Sarcoma (TC32) (AID 1259256). Further: nearly all actives have a fitted effect of over 45% in size. Further: potency means the concentration at half of the fitted maximal effect. An outline of the steps:
as §1

A short description of experiment [8]: qHTS assay to identify small molecule inhibitors of chordoma cells - UCH-1 (AID 1259355). Further: on the % scale 0 is the no-effect control and ±100 the full control effect; nearly all actives have a fitted effect of over 55% in size. The method in brief: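 Screening used approved and investigational drugs in 15-point titration against 800 seeded cells per well. A fixed combination of auranofin with camptothecin, doxorubicin, rubitecan and topotecan followed compound addition, and growth was scored by CellTiter-Glo after 48hr.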

The nature of experiment [9]: qHTS assay to identify small molecule inhibitors of chordoma cells - UCH-2 (AID 1259356). Further: on the % scale 0 is the no-effect control and ±100 the full control effect.
Experiment [10] can be described thus: P-glycoprotein substrates identified in KB-8-5-11 adenocarcinoma cell line, qHTS therapeutic library screen (AID 1346987). Further: nearly all actives have a fitted effect of over 65% in size. Further: potency means the concentration at half of the fitted maximal effect. The method in brief: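 Luminescence from CellTiter-Glo, read 5 min after addition, quantified survival of KB-8-5-11 (P-gp-overexpressing) cells exposed to compounds for 72 h. AC50 was derived from concentration-response curves.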
A short description of experiment [11]: P-glycoprotein substrates identified in KB-3-1 adenocarcinoma cell line, qHTS therapeutic library screen (AID 1346986). Further: nearly all actives have a fitted effect of over 60% in size. The following applies: KB-3-1 parental cells viability, CellTiter-Glo, 72 h; at 44.5 µM (top of the series). The method in brief:
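In 1536-well format, 500 cells/well received pinned compound titrations and were incubated 72 h, 5% CO2. Viability was read by CellTiter-Glo; cytotoxic if AC50 < 10 uM and efficacy >50%.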

Experiment [12] is described as follows: qHTS Screen of the MIPE 4.0 Collection Against Ewings Sarcoma (RDES) (AID 1259252). Further: nearly all actives have a fitted effect of over 35% in size. Further: potency means the concentration at half of the fitted maximal effect. The method in brief: as §1
Experiment [13] deals with Atrial natriuretic peptide receptor 1 (Homo sapiens) (UniProt P16066). The experiment in a line: Natriuretic polypeptide receptor (hNpr1) antagonism - Pilot screen (AID 1347049; calls by dose curve;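 further: agonist-evoked cGMP luminescence read 20 min after hNppA addition; on the % scale 0 is the no-effect control and ±100 the full control effect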). An outline of the steps: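 cGMP-sensor HEK293/hNpr1 cells, 1500/well, plated overnight at 37C. 2% GloSensor reagent, 2 h RT. Compound (23 nL pin transfer) 30 min RT, baseline luminescence pre-read. 0.1 nM hNppA, 20 min RT, post-read.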
Chain of Atrial natriuretic peptide receptor 1 (Homo sapiens) (P16066 whole entry, looked up): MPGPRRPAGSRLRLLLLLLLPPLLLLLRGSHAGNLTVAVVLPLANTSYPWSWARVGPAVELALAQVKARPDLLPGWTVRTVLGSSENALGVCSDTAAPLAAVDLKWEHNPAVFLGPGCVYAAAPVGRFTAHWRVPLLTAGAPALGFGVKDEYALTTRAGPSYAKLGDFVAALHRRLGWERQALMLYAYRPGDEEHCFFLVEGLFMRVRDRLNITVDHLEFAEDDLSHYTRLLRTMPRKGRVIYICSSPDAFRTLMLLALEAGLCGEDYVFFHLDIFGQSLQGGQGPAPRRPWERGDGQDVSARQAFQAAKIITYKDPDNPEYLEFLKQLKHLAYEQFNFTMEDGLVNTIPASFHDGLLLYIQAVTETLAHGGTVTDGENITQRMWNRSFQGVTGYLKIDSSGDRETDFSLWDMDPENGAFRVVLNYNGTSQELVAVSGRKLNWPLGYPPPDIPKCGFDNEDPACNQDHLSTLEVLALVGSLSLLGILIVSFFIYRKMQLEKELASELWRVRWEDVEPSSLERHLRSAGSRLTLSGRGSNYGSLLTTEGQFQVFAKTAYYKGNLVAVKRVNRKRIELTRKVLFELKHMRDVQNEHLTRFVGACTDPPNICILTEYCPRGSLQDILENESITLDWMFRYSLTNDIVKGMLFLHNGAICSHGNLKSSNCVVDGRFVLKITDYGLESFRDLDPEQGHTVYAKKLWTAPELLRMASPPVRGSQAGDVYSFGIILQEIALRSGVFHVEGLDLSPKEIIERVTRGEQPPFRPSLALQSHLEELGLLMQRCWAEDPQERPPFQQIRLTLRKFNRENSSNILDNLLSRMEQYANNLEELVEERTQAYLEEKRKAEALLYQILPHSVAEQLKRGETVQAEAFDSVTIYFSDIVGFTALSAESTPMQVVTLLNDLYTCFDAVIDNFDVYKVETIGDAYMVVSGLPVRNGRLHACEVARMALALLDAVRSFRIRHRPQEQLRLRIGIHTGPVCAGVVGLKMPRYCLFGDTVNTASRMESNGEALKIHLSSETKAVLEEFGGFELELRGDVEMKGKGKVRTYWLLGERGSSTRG

Experiment [14] has as its target Atrial natriuretic peptide receptor 2 (Homo sapiens) (UniProt P20594). The experiment in a line: Natriuretic polypeptide receptor (hNpr2) antagonism - Pilot subtype selectivity assay (AID 1347050; calls by dose curve; further: on the % scale 0 is the no-effect control and ±100 the full control effect). The method in brief:
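Luminescence from a genetically encoded cGMP luciferase biosensor in hNpr2-expressing HEK293 cells is read before and 20 min after adding 1 nM hNppC. Test compounds, in interplate 1:5 titrations, are added 30-50 min ahead of the agonist.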

Chain of Atrial natriuretic peptide receptor 2 (Homo sapiens) (P20594 whole entry, looked up): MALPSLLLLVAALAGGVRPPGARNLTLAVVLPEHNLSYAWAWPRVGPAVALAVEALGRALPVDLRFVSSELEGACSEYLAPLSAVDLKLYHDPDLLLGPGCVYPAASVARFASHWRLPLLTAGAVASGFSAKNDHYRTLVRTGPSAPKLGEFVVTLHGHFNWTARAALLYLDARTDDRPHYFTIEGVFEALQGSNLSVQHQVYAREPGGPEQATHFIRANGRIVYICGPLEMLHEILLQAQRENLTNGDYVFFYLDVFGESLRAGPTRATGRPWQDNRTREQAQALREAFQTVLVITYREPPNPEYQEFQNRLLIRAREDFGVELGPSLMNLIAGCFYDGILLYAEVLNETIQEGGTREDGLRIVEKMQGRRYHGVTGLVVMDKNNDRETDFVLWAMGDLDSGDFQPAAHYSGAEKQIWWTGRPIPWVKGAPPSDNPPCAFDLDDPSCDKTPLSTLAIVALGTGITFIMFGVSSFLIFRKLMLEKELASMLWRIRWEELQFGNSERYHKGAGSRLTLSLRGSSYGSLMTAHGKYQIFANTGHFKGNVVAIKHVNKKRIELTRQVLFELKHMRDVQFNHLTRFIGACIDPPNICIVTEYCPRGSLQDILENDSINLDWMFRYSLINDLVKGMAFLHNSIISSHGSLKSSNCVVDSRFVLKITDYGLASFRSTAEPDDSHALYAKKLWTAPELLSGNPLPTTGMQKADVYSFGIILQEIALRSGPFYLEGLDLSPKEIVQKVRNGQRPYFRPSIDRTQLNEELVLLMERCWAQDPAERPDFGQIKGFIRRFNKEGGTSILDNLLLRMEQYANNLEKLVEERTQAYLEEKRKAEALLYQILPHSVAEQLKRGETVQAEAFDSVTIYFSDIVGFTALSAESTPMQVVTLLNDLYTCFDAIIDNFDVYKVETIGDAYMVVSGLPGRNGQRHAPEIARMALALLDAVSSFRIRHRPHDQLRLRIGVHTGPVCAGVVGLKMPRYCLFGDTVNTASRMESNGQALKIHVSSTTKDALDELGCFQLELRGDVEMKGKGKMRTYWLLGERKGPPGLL

In the case of `CCN(C)C(=O)Oc1cccc([C@H](C)N(C)C)c1`, the cell viability, % of control (lower = more cytotoxic) in experiment [1] stood at 97.8%. For the same compound, the viability (% of control) in experiment [2] amounted to 73.8%. For the same compound, the Potency entry in experiment [3], in [4], in experiment [5], in [6], in [7] and in experiment [8] was “inactive” in each case. Besides, the Potency entry in experiment [9] and in experiment [10] was “inactive” each time.
Regarding `COC(c1ccccc1)(c1ccccc1)[C@H](Oc1nc(C)cc(C)n1)C(=O)O`, the cell viability, % of control (lower = more cytotoxic) in experiment [1] stood at 195%. Also, the viability (% of control) in [2] was 121%. The Potency result in experiment [3], in experiment [4], in experiment [6], in experiment [7], in experiment [8] and in experiment [10] was “inactive” each time. Besides, the result in [11] was inactive.
For the compound `CC1(C)[C@H](C(=O)O)N2C(=O)C[C@H]2S1(=O)=O`, the cell viability, % of control (lower = more cytotoxic) in [1] stood at 240%. Also, the viability (% of control) in experiment [2] is 103%. Further, the Potency entry in experiment [3], in experiment [4], in experiment [12], in [6], in [7] and in experiment [10] was “inactive” throughout.
For `Clc1ccccc1CN1CCc2sccc2C1`, in experiment [1], the cell viability, % of control (lower = more cytotoxic) turned out to be 91.7%. Also, the viability (% of control) in experiment [2] is 45.9%. Besides, the Potency entry in [3], in [4], in experiment [5], in [6], in [7] and in [10] was “inactive” throughout.
As to `CCCCOc1ccc(CC(=O)NO)cc1`, the cell viability, % of control (lower = more cytotoxic) in [1] stood at 37%. Further, the viability (% of control) in experiment [2] is 29%. The Potency result in experiment [4], in experiment [8] and in [9] was “inactive” in each case. Further, the Potency in [12] is 6.62 µM (active); in experiment [5], 7.43 µM (active); in [6], 10.5 µM (active); in [7], 5.26 µM (active). In addition, in [11], the result was inactive.
As for `Cn1c(=O)c2c(ncn2CC(O)CO)n(C)c1=O` (configuration not stated), the cell viability, % of control (lower = more cytotoxic) in experiment [1] came out at 104%. The viability (% of control) in [2] is 100%. Moreover, the Potency entry in experiment [3], in experiment [4], in [6], in experiment [7], in experiment [8] and in [9] was “inactive” each time. The Potency result in [10] was “inactive”. In experiment [11], the outcome was inactive.
As for `CNNCc1ccc(C(=O)NC(C)C)cc1`, the cell viability, % of control (lower = more cytotoxic) in experiment [1] was determined as 284%. The viability (% of control) in experiment [2] is 78.4%. The Potency entry in experiment [3], in [4], in experiment [6], in experiment [7], in experiment [8] and in experiment [9] was “inactive” in each case. Besides, in [10], the Potency result was “inactive”. Further, the result in [11] was inactive.
Consider `CCCCS(=N)(=O)CCC(N)C(=O)O` (configuration not stated), for which the cell viability, % of control (lower = more cytotoxic) in [1] was determined as 17.3%. The viability (% of control) in experiment [2] was 34.2%. Further, the Potency entry in experiment [3], in [4], in experiment [5], in [6], in [7] and in experiment [10] was “inactive” throughout. The Potency result in experiment [13] and in experiment [14] was “inactive” throughout.
`Nc1nc(F)nc2c1ncn2[C@@H]1O[C@H](CO)[C@@H](O)[C@@H]1O`: in experiment [1], the cell viability, % of control (lower = more cytotoxic) turned out to be 9.4%. For the same compound, the viability (% of control) in experiment [2] was determined as 3.53%. The Potency result in experiment [3], in experiment [4], in experiment [8] and in [9] was “inactive” throughout. Further, the Potency in [5] is 0.372 µM (active); in experiment [6] it was 0.469 µM (active); in [7] it was 1.32 µM (active); in experiment [10], “inactive and 662 nM (active)”. Besides, the outcome in experiment [11] was inactive.
As to `OC(Cn1cncn1)(Cn1cncn1)c1ccc(F)cc1F`, the cell viability, % of control (lower = more cytotoxic) in [1] came out at 66.2%. Moreover, in experiment [2], the viability (% of control) came to 114%. For the same compound, the Potency entry in [3], in experiment [4], in [5], in experiment [6], in experiment [7] and in [8] was “inactive” throughout. In addition, the Potency entry in experiment [9] and in experiment [10] was “inactive” in each case.
In the case of `Nc1nc(=S)c2[nH]cnc2[nH]1`, in [1], the cell viability, % of control (lower = more cytotoxic) amounted to 51.9%. Also, the viability (% of control) in [2] amounted to 7.77%. The Potency result in [3] and in experiment [4] was “inactive” throughout. The Potency in experiment [7] was 0.526 µM (active); in experiment [10], 5.8 µM (active) and 1.18 µM (active).
